Hits are enriched below; roughly 2.8% of the tested compounds scored in any of these assays.
PI4K2A inh: PI4K2A (human) kinase inhibition | purified PI4K2A, ADP-Glo luminescence, 1 h; stronger effect = lower value | activity change, negative = inhibition, % at 76.9 µM | 0.13% of 420,000 active; in the data active = activity change below about -50%; inconclusive = mostly about -30% to -49%;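 also: -100% = wells without enzyme as full effect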
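Compounds are screened against recombinant PI4K2A using PI as substrate and ATP, the latter dispensed at 300 microM. Reactions run one hour at ambient temperature before ADP-Glo detection; full inhibition defined by wells lacking enzyme.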
PI5P4K alpha inh: inhibitors of human PI5P4K alpha. PI5P4Kalpha enzyme, ADP-Glo luminescence, 60 min; stronger effect = lower value. max response, %. 1.2% of 330,000 active. P48426. AID 652105; active = max response of -50% or lower; inconclusive = between -30% and -50%; inactive = -30% or higher; also: value at the top dose of about 77 µM; % is scaled to controls: 0 for no effect and ±100 for the full control effect
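ADP-Glo luminescence end-point read after a 60 min room-temperature kinase reaction of PI5P4Kalpha plus substrate, initiated with ATP at 5 microM final. Buffer: 0.038 M HEPES pH 7.4, EGTA, 0.1% CHAPS, 5% DMSO.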
POLI inh: blocks human DNA polymerase iota activity; Q9UNA4; AID 588590; Pol iota fluorescent replication assay, 10 min; Potency, µM (top dose mostly 115 µM), for inactives: top-dose activity, negative = inhibition, usual class: inhibitors; 1% of 390,000 active; also: potency is read from the fitted curve at half-maximal effect
Target sequence (Q9UNA4 whole entry, looked up): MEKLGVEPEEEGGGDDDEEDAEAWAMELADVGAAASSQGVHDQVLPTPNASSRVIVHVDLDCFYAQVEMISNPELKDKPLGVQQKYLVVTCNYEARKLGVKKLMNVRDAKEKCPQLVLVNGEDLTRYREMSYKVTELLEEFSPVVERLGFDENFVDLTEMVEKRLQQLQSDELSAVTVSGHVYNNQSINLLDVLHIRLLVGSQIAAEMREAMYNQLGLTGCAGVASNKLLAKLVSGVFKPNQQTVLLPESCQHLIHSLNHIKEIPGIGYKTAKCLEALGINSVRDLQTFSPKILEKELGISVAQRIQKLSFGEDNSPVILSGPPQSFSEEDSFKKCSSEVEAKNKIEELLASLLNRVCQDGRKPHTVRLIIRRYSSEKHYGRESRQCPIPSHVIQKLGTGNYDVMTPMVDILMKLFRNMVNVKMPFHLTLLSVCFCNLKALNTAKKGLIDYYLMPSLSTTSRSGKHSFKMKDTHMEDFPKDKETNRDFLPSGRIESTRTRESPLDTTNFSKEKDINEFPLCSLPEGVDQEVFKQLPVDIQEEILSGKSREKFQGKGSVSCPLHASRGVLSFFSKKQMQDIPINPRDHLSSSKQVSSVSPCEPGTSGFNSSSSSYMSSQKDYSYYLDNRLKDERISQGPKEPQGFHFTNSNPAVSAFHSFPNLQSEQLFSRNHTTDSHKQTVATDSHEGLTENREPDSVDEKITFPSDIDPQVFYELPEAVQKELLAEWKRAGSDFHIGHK
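Fluorescent replication assay read twice, at 0 min and 10 min after adding 50 nM (final) substrate. Enzyme (10 nM) and compounds were first incubated 15 min at room temperature; enzyme-free buffer wells were negative controls.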
POLK inh: inhibitors of human DNA polymerase kappa; Q9UBT6; Potency, µM (highest dose often 107 µM), without a hit: at the highest dose activity, negative = inhibition, usual class: inhibitors; 0.53% of 400,000 active; AID 588579; purified Pol kappa, fluorescent DNA synthesis assay, 10 min; also: potency is read from the fitted curve at half-maximal effect; % is scaled to controls: 0 for no effect and ±100 for the full control effect
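Kinetic fluorescence readout at 0 and 10 min followed reaction start with substrate at 50 nM final. Beforehand, enzyme (10 nM Pol kappa) stood 15 min with compound at room temperature; buffer-only wells were negative controls.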
Pol eta inh: DNA polymerase eta (human) inhibition. Q9Y253. Potency, µM (highest dose often 114 µM), for the others: top-dose activity change, negative = inhibition, usual class: inhibitors. 1.2% of 390,000 active. recombinant Pol eta, fluorescent DNA replication assay; also: potency is read from the fitted curve at half-maximal effect; % is scaled to controls: 0 for no effect and ±100 for the full control effect
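Pol eta at 10 nM preincubated with compounds 15 min at room temperature; reaction started with fluorescent substrate (50 nM final) and read kinetically at 0 and 10 min.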
POLB inh: blocks human DNA polymerase beta activity | P06746 | Pol beta primer extension/strand displacement, fluorescence kinetic | Potency, µM (doses to about 114 µM), for the others: at the highest dose activity change, negative = inhibition, most hits filed as inhibitors | 1.3% of 340,000 active | AID 485314; also: potency is read from the fitted curve at half-maximal effect; % is scaled to controls: 0 for no effect and ±100 for the full control effect
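10 nM enzyme + cpd, 15 min RT; start with substrate 50 nM final; read 0 min and after 10 min RT. Corrected, normalized data; 4-parameter Hill curve fit.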
* marks the source's active call; other numbers are inactive results; ! = a repeat was not active; [ ] = another dose, or the depositor's remark. Unless noted, calls follow the shape of the dose curve; as a rule, active = well fitted inhibition curve with a large enough effect; inconclusive = small, poorly fitted or top-dose-only effect, or another doubt; inactive = no such curve, though single readings can be large or run the other way.

For Cc1cccc(Cc2cnc(N3C(=N)SC(c4ccccc4)C3=O)s2)c1 (stereo not drawn) the results were PI4K2A inh 1.8, PI5P4K alpha inh -55.2*, POLI inh -27.3%, POLK inh -32.9%, Pol eta inh -0.6% and POLB inh -24.5%.
OC(CBr)C[n+]1cc(Br)cc2ccccc21 (stereo not drawn) was read as POLI inh 8.6% and POLK inh -20.3%.
CCOC(=O)c1ccccc1NC(=O)c1sc2nc3n(c(=O)c2c1C)CCCCC3 was read as PI4K2A inh 3.4, POLI inh 24.0%, POLK inh -6.1%, Pol eta inh -3.3% and POLB inh 25.4%.
`Oc1c(/C=C/C=C/C=Nc2ccccc2)sc(=S)n1Cc1ccccc1` gave PI4K2A inh -8.5, PI5P4K alpha inh -79.3*, POLI inh 25.1µM*, POLK inh 79.4µM*, Pol eta inh inconclusive and POLB inh -57.9%.
COc1ccc(S(=O)(=O)NCCc2csc(-c3ccc(F)cc3)n2)cc1F was read as PI4K2A inh -9.2, POLI inh 4.3%, POLK inh -2.0%[60.1 µM], Pol eta inh -22.0% and POLB inh -21.7%.
Screening O=[N+]([O-])c1ccc(/C=N/Nc2nc3ccccc3o2)cc1 returned PI4K2A inh 4.8, PI5P4K alpha inh 1.8, POLI inh -1.2%, POLK inh -2.7%, Pol eta inh -0.5% and POLB inh 44.7µM*.
Screening CN1C(=O)c2ccccc2Sc2ccc(NC(=O)Cc3c(F)cccc3Cl)cc21 returned PI4K2A inh -8.2, POLI inh inconclusive, POLK inh -9.9%[60.1 µM], Pol eta inh -14.8% and POLB inh 20µM*.
Screening Oc1ccc(N=C/C=C/c2ccc(Br)cc2)cc1-c1nc2ccccc2s1 returned POLB inh 12.6µM*.
For O=C(CN1C(=O)NC(Cc2ccccc2)C1=O)Nc1ccccc1 (stereo not drawn) the results were PI4K2A inh 3.1, PI5P4K alpha inh -0.6, POLI inh 0.0%, POLK inh 4.9%, Pol eta inh -13.5% and POLB inh 1.3%.
For O=C(Nc1ccc(-c2nc3ccccc3o2)cc1)c1cc(-n2cnnc2)ccc1Cl the results were PI4K2A inh 3.6, PI5P4K alpha inh -5.4, POLI inh -172.7%, POLK inh -2.8%, Pol eta inh -6.7% and POLB inh -3.0%.
`Nc1ccc(-c2nc3ccc(-c4nc5ccc(N)cc5[nH]4)cc3[nH]2)cc1` gave PI4K2A inh 0.7, POLI inh 3.98µM*, POLK inh 2.67µM*, Pol eta inh 6.31µM* and POLB inh 1.41µM*.
`O=C(O)C1=C[C@@H](c2ccccc2)C[C@@H](OCc2ccc(CO)cc2)O1` gave PI4K2A inh -3.2, PI5P4K alpha inh -0.8, POLI inh -3.2%, POLK inh -8.5%, Pol eta inh -5.0% and POLB inh -4.3%.
`O=C1c2cccc3c([N+](=O)[O-])c(O)cc(c23)C(=O)N1Nc1ccccc1` gave PI4K2A inh 0.6, PI5P4K alpha inh -60.8*, POLI inh 15.3%, POLK inh -7.9%, Pol eta inh -12.9% and POLB inh -3.9%.
For N#C/C(=C/c1ccc(O)c(O)c1)c1nc2ccccc2[nH]1 the results were PI4K2A inh -1.2, PI5P4K alpha inh inconclusive, POLI inh inconclusive, POLK inh 10µM*, Pol eta inh 3.16µM* and POLB inh inconclusive.
For COC(=O)c1ccccc1NC(=O)c1ccc2c(c1)CCN2S(=O)(=O)c1ccc(C)cc1 the results were PI4K2A inh -0.7, POLI inh -2.6%, POLK inh -1.0%, Pol eta inh -21.7% and POLB inh 45.3%.
COc1ccc(NC(=O)CCn2c(=O)c3cccn3c3cccnc32)c(OC)c1 was read as PI4K2A inh 1.4, POLI inh 2.0%, POLK inh 5.3%, Pol eta inh -10.3% and POLB inh -0.4%.

Screens (PubChem)
